Data on 13 compounds can be found in PubChem BioAssay (NCATS).

In assay [1] the target is ATP-dependent 6-phosphofructokinase (Trypanosoma brucei brucei) (UniProt O15648). Nature of the assay: qHTS Assay to Find Inhibitors of T. brucei phosphofructokinase: hit validation (AID 492961). Further: on the % scale 0 is the no-effect control and ±100 the full control effect. The gist of the method: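 Luminescence from ADP-Glo reports ADP generated as T. brucei PFK (1.25 nM) phosphorylates 0.5 mM fructose-6-phosphate using 0.1 mM ATP. Reactions ran 45 min at room temperature, pH 8.0.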
(In qHTS, concentration-response curves come from the screen itself.)

Assay [2] can be described thus: Stat Signaling Pathway (AID 446; active means well fitted curve in either direction with a large enough effect, not every such curve was filed as active;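 further: ME-180 cervical cancer cells given 40 pM IL-6 alongside compound; SIE-controlled beta-lactamase reporter measured as 460/530 nm FRET emission ratio; on the % scale 0 is the no-effect control and ±100 the full control effect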). The note with it: ME-180 (cervical carcinoma) SIE beta-lactamase reporter, IL-6 stimulated, 5 h. An outline of the steps: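 Normalization used AC90 stimulation (300 pM IL-6) and AC90 inhibition (125 nM pan-JAK inhibitor at 40 pM IL-6). The underlying signal is SIE-driven beta-lactamase in ME-180 cells after 5 h IL-6 exposure with compound.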
Assay [3] in a line: qHTS profiling for inhibitors of Plasmodium falciparum (3D7) proliferation (AID 743322; call rule not given here;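 further: infected erythrocytes exposed to compound for 72 h before lysis; 100% = DMSO vehicle wells and 0% = 0.29 µM artemisinin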). The settings on record: P. falciparum 3D7 proliferation; at 28.7 µM (top of the series). The gist of the method:
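Parasite DNA was quantified by SYBR Green I fluorescence (ex 485, em 535 nm) after overnight lysis in saponin/Triton buffer at room temperature. Cultures at 0.3% parasitemia and 2.5% hematocrit were first exposed to compound for 72 h at 37 C; signals were normalised to artemisinin (0.29 uM) and vehicle wells.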

A short description of assay [4]: qHTS profiling for inhibitors of Plasmodium falciparum (DD2) proliferation (AID 743323; call rule not given here). The settings on record: lower = more inhibition; at 28.7 µM (top of the series). The gist of the method: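 P. falciparum Dd2-infected erythrocytes (0.3% parasitemia, 2.5% hematocrit) exposed 72 h at 37 C, 5% CO2. Lysis with SYBR Green, overnight at room temperature, fluorescence 485/535 nm; normalized to 0.29 uM artemisinin and DMSO.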

Assay [5] is described as follows: qHTS profiling for inhibitors of Plasmodium falciparum (HB3) proliferation (AID 743324).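 Further: 100% = DMSO vehicle wells and 0% = artemisinin-treated control wells.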 The settings on record: Plasmodium falciparum HB3 blood-stage proliferation; at 28.7 µM (top of the series). The gist of the method: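 SYBR Green fluorescence (485 ex/535 em) of lysed cultures, incubated overnight at room temperature in the dark, quantifies parasite DNA. Infected erythrocytes at 0.3% parasitemia and 2.5% hematocrit were exposed 72 h; values normalized to DMSO and 0.29 uM artemisinin controls.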

Assay [6] in a line: qHTS Assay for Identification of Small Molecule Agonists for Thrombopoietin (TPO) Signaling Pathway (AID 917). Further: on the % scale 0 is the no-effect control and ±100 the full control effect. An outline of the steps: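 Cell-based luciferase reporter screen. Mouse Ba/F3 line stably expressing human TPO receptor; IL-3 removed overnight before plating. Co-treatment with compound and EC50 TPO (26 pM), 24 hrs at 37 C, then luminescence.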
Assay [7] concerns the target Muscarinic acetylcholine receptor M1 (Rattus norvegicus) (UniProt P08482). Nature of the assay: qHTS Assay for Antagonists of Acetylcholine Muscarinic M1 Receptor: Measurement of IP-One Response (AID 944). Further: nearly all actives have a fitted effect of over 75% in size. The gist of the method:
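Antagonist mode with rat M1 receptor transfected into CHO cells. Compound is added first for 10 min, carbachol at its EC80 follows for 30 min, and lysis reagents then allow TR-FRET detection of accumulated IP1.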

Assay [8] deals with Pyruvate kinase (Leishmania mexicana) (UniProt Q27686). Nature of the assay: qHTS Validation Assay for Inhibitors of Leishmania Mexicana Pyruvate Kinase (AID 945).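 Further: 0% = DMSO only neutral control wells.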 An outline of the steps:
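Purified LmPYK (E451W mutant, 0.2 nM) was incubated 1 h at room temperature with 0.5 mM PEP and 0.1 mM ADP in 50 mM imidazole pH 7.2, 50 mM KCl, 7 mM MgCl2; ATP formed was read by PKLight luminescence, normalized to DMSO wells.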

The target of assay [9] is Pyruvate kinase PKM (Homo sapiens) (UniProt P14618). Nature of the assay: qHTS Assay for Activators of Human Muscle Pyruvate Kinase (AID 954; active means well fitted curve in the direction sought with a large enough effect, not every such curve was filed as active;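 further: 0% = uninhibited enzyme and -100% = no enzyme or full thiadiazolimine inhibition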). An outline of the steps:
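Compound pinned into substrate mix (0.5 mM PEP, 0.1 mM ADP), then 0.1 nM PKM2 added; 1 h, RT. Stop/detection luciferase reagent added, luminescence read. Normalized to no-inhibition and no-enzyme or reference-inhibitor controls.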

For assay [10], the target named is alpha-glucosidase (Oryza sativa, rice) (UniProt Q653V4). Nature of the assay: Counterscreen for Glucocerebrosidase Inhibitors: qHTS Assay for Rice alpha-Glucosidase at pH 5.0 (AID 997).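 Further: 0% = full activity with enzyme and -100% = basal without enzyme.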 The gist of the method: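 Endpoint fluorogenic assay at pH 5.0: compounds (0.7 nM to 77 uM) titrated against 4 nM rice enzyme and 400 uM 4-MU-alpha-glucoside for 20 min at room temperature; NaOH/glycine stop, read ex 365/em 440 nm, Hill-fitted AC50.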
(In general: The purpose of a counterscreen is to sort out artefacts and off-target activity.)

Assay [11] deals with Calcium and integrin-binding protein 1 (Homo sapiens) (UniProt Q99828). The assay can be described thus: Primary qHTS for Identification of Calcium Integrin Binding Protein 1 (CIB1) Competitor (AID 1508620).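 Further: GST tagged CIB1 binding a fluorescein labelled alphaIIb integrin peptide tracer; top concentration of the series differs between compounds; on the % scale 0 is the no-effect control and ±100 the full control effect.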 An outline of the steps:
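Fluorescence polarization competition: GST-tagged CIB1 (1 uM final) preincubated with compound 15 min at room temperature, then FITC-labelled alphaIIb peptide (100 nM final) added. After 15 min at room temperature, polarization read at Ex 480/Em 540.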

Assay [12] deals with Rap guanine nucleotide exchange factor 3 (Homo sapiens) (UniProt O95398). The assay can be described thus: Counterscreen qHTS for agonist of cAMP-regulated guanine nucleotide exchange factor 3 (EPAC1) (AID 1645889). Further: nearly all actives have a fitted effect of over 40% in size. Further: potency means the concentration at half of the fitted maximal effect. The gist of the method:
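Rap1B–BODIPY-GDP (250 nM) with 50 uM GDP; compounds pin-transferred to 9.74 nM–152 uM final (activator) or from 7.32 nM upwards (inhibitor). Fluorescence Ex/Em 480/540 nm read at 5 and 30 min, then after adding cAMP or buffer, at room temperature.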

The target is the same in assay [13]. The assay can be described thus: Confirmatory qHTS for agonist of cAMP-regulated guanine nucleotide exchange factor 3 (EPAC1) (AID 1645881).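 Further: EPAC1 catalysed release of BODIPY-GDP from Rap1B seen as fluorescence loss; 100% = effect of cAMP agonist control; nearly all actives have a fitted effect of over 75% in size.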
Assay [14] has as its system Zika virus NS2B-NS3 protease (unlinked complex). The assay can be described thus: Primary screen GU Rhodamine qHTS for Zika virus inhibitors: Unlinked NS2B-NS3 protease assay (AID 1347159). Further: nearly all actives have a fitted effect of over 60% in size. Further: potency means the concentration at half of the fitted maximal effect. The gist of the method: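 In dose–response format, inhibition of unlinked protease (25 nM) was measured with 1.5 microM bis-peptide Rhodamine110 substrate. Aprotinin served as the intraplate control.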

The nature of assay [15]: Primary qHTS for inhibitors of nuclear receptor binding SET domain protein 2 (NSD2) in an isogenic RCH-ACV NSD2 p.E1099K mutant (9B) (AID 1645876). Further: nearly all actives have a fitted effect of over 70% in size. Further: potency means the concentration at half of the fitted maximal effect.
Assay [16] is described as follows: Primary qHTS for inhibitors of nuclear receptor binding SET domain protein 2 (NSD2) in an RCH-ACV wild type WT cells (2C) (AID 1645877). Further: nearly all actives have a fitted effect of over 70% in size. Further: potency means the concentration at half of the fitted maximal effect.
Assay [17] has as its target Phospholipid hydroperoxide glutathione peroxidase GPX4 (Homo sapiens) (UniProt P36969). The assay can be described thus: Primary qHTS Assay for Inhibitors of Recombinant Selenoprotein Glutathione Peroxidase 4 (GPX4) (AID 1845192). Further: on the % scale 0 is the no-effect control and ±100 the full control effect; nearly all actives have a fitted effect of over 65% in size. The settings on record: outcome: dose series up to 50 µM unless noted. The gist of the method: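 Steps: GPX4 plus compound, 30 min RT; add GR/GSH/NADPH master mix; start with cumene hydroperoxide; read 340/450 nm fluorescence at 0 and 15 min. Finals were 200 nM GPX4, 1 mM GSH, 0.5 mM CHP, 0.5 mM NADPH, 100 nM GR.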

For assay [18], the target named is Luciferin 4-monooxygenase (Photinus pyralis) (UniProt P08659). Nature of the assay: Primary firefly luciferase (FLuc) qHTS assay for identification of artifact compounds. (AID 1845220). Further: nearly all actives have a fitted effect of over 60% in size. An outline of the steps:
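Enzymatic FLuc inhibition assay: compounds pre-exposed to luciferin/ATP (10 uM each) for 15 min, then purified P. pyralis enzyme at 10 nM added. Read-out: luminescence at 5 min.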

Assay [19] in a line: Primary fluorescence-based thiol-reactive (MSTI) qHTS assay for identification of artifact compounds. (AID 1845221).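 Further: thiol-reactive compounds lower the probe fluorescence signal; nearly all actives have a fitted effect of over 65% in size.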 An outline of the steps:
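Thiol-reactive compounds detected by quenching of 4 uM MSTI fluorescence (525/598 nm) after 1 h room-temperature dark incubation in PBS pH 7.4, 2% DMSO. qHTS titration; percent inhibition Hill-fitted against Acetyl-MSTI/MSTI controls.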

The nature of assay [20]: Primary redox qHTS assay for identification of artifact compounds. (AID 1845223).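 Further: 0% = DMSO and 100% = reference compound.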 An outline of the steps:
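Redox-cycling detection via DTT (250 uM final) oxidation coupled to Amplex Red (25 uM)/HRP (250 mU/mL) in HBSS. 15 min preincubation plus 30 min after DTT, room temperature. Ex/Em 525/598 nm; 4-parameter Hill fit against DMSO and 10 uM DA3003.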

Results filed as inconclusive are left out. Activity calls are given as the source filed them. Unless noted, the call rests on the fitted dose curve; in most records, active means well fitted curve in the direction sought with a large enough effect; inconclusive means small, poorly fitted or top-dose-only effect, or another doubt; inactive means no such curve, though single readings can be large; an effect the other way counts as inactive or inconclusive.

Chain of Phospholipid hydroperoxide glutathione peroxidase GPX4 (Homo sapiens) (P36969 whole entry, looked up): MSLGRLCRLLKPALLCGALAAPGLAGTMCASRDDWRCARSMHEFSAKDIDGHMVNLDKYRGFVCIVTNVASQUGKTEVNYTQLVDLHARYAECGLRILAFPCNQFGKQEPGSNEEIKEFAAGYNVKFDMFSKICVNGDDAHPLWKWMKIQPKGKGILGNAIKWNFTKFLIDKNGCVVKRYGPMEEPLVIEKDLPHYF
Chain of Calcium and integrin-binding protein 1 (Homo sapiens) (Q99828 whole entry, looked up): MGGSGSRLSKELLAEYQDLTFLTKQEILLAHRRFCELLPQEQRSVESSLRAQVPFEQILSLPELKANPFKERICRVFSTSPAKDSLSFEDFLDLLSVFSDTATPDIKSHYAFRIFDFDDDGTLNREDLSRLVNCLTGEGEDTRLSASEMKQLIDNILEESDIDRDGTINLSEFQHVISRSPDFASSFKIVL
Chain of Pyruvate kinase (Leishmania mexicana) (Q27686 2-499 E452W): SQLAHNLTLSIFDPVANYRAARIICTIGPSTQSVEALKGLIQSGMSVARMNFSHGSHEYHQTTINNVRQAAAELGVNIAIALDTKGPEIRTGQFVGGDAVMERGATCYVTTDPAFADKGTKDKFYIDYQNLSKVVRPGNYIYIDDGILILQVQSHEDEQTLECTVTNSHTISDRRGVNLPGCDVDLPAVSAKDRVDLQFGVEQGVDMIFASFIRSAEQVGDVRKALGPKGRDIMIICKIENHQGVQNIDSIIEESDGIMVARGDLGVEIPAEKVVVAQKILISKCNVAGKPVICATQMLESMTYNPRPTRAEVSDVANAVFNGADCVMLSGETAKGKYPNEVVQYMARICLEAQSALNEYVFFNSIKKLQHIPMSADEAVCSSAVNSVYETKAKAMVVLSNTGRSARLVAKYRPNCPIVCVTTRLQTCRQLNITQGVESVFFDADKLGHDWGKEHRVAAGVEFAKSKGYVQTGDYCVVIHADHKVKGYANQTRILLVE
Chain of Muscarinic acetylcholine receptor M1 (Rattus norvegicus) (P08482 whole entry, looked up): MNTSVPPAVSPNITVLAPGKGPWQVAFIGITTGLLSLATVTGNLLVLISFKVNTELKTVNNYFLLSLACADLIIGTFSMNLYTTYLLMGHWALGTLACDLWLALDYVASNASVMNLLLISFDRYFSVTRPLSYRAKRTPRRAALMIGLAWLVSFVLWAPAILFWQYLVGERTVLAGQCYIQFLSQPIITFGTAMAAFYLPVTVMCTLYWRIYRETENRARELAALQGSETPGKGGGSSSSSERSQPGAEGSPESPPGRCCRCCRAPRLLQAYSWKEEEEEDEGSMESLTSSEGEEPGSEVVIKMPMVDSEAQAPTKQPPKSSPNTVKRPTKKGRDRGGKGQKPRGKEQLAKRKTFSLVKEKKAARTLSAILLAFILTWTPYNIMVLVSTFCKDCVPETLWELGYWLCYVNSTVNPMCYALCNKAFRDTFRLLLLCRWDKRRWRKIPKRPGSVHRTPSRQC
Chain of Pyruvate kinase PKM (Homo sapiens) (P14618 whole entry, looked up): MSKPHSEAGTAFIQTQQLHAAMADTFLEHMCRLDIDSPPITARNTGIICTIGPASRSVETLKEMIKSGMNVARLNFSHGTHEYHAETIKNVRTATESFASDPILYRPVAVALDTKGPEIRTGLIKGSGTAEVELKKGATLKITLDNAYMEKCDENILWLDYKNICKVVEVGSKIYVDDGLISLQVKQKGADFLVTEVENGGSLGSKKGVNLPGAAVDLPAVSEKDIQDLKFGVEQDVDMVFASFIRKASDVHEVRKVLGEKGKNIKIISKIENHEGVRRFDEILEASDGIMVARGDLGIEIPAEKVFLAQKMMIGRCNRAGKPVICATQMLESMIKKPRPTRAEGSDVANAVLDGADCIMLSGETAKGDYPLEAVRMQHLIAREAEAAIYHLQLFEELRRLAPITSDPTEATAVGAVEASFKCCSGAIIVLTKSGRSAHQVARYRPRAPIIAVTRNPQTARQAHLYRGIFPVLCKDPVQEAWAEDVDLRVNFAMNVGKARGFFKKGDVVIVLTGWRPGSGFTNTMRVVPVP
Chain of Rap guanine nucleotide exchange factor 3 (Homo sapiens) (O95398 whole entry, looked up): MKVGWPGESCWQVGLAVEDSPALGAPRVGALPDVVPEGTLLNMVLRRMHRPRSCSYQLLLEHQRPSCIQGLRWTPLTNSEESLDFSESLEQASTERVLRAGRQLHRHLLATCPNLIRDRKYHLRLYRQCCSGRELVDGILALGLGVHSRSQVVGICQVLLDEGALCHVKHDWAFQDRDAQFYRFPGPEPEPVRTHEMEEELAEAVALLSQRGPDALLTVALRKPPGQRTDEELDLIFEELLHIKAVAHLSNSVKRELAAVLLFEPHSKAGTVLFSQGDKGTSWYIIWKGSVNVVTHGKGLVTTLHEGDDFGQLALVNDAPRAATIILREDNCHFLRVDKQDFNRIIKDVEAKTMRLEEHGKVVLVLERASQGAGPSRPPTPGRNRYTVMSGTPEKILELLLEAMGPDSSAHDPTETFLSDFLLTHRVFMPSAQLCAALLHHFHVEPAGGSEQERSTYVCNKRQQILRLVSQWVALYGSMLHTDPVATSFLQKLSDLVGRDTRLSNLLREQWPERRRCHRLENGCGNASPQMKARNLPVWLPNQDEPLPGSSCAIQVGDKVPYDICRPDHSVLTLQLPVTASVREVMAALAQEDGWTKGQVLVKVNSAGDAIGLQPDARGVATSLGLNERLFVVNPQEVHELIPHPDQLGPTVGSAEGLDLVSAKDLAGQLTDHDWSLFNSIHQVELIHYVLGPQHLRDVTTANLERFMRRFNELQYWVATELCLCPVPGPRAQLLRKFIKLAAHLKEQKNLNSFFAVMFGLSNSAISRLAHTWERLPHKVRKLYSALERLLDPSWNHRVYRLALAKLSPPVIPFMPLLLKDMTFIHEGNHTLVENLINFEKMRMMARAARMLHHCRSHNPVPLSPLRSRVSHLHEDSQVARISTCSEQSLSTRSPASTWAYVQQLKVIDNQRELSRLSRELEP
Chain of ATP-dependent 6-phosphofructokinase (Trypanosoma brucei brucei) (O15648 whole entry, looked up): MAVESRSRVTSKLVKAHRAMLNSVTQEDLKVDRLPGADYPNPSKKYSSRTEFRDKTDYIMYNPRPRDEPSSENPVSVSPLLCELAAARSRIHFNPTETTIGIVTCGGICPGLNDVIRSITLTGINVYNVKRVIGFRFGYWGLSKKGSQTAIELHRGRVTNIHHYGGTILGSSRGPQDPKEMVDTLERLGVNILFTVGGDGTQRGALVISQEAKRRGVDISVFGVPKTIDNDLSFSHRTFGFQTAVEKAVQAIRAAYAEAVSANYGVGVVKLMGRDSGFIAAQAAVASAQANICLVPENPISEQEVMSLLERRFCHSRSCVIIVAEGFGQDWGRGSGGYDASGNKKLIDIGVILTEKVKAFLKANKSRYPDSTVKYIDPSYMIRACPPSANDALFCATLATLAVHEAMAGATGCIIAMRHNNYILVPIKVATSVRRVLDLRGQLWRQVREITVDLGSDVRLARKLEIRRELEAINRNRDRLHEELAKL

Turning to `CC(=O)[C@H]1CC[C@H]2C3CC=C4C[C@@H](O)CC[C@]4(C)C3CC[C@]12C` (some centres undefined), the call in assay [1] was inactive.
With `COc1cc(-c2ccc(N=Nc3ccc4c(S(=O)(=O)O)cc(S(=O)(=O)O)c(N)c4c3O)c(OC)c2)ccc1N=Nc1ccc2c(S(=O)(=O)O)cc(S(=O)(=O)O)c(N)c2c1O`, in assay [2] (at 17.2 µM (top of the series)), the activity, negative = inhibition was -15.7% (inactive).
As to `CC(C)N=C(N)N=C(N)Nc1ccc(Cl)cc1`, the remaining parasite growth % (stronger effect = lower value) in [3] is -0.519%. The same compound gave an activity, percent of control in assay [4] of 0.237%. Besides, the remaining proliferation (% of control), lower = more inhibition in assay [5] is 0.187%.
With `C[C@@H]1CNCCN1S(=O)(=O)c1cccc2cnccc12`, the Potency entry in assay [6], in [7] and in [8] was “inactive” in each case. For the same compound, the call in [9] and in assay [10] was inactive.
Take `OC[C@H]1OC([S-])[C@H](O)[C@@H](O)[C@H]1O.[Au+]` (some centres undefined): in [3], the remaining parasite growth % (stronger effect = lower value) was determined as 86.3%. In [4], this compound gave an activity, percent of control of 98.2%. In [5], this compound registered a remaining proliferation (% of control), lower = more inhibition of 78.1%.
With `O=C(Nc1cc(C(=O)Nc2ccc(S(=O)(=O)O)cc2S(=O)(=O)O)cc(C(=O)Nc2ccc(S(=O)(=O)O)cc2S(=O)(=O)O)c1)Nc1cc(C(=O)Nc2ccc(S(=O)(=O)O)cc2S(=O)(=O)O)cc(C(=O)Nc2ccc(S(=O)(=O)O)cc2S(=O)(=O)O)c1`, the activity, negative = inhibition in assay [2] (at 38 µM (top of the series)) was -91.7% (active). Also, the Potency entry in assay [6], in assay [7] and in assay [8] was “inactive” each time. Also, the call in assay [9] and in assay [10] was inactive.
Regarding `COc1ccc2c(c1)Oc1nc(-c3ccc(C)s3)nc(SCC(=O)Nc3cccc(C(=O)O)c3)c1C2`, the result in assay [11] was inactive.
`O=C(O)c1ccccc1-c1c2cc(I)c(=O)c(I)c-2oc2c(I)c(O)c(I)cc12`: the Potency in assay [12] is 7.08 µM (active).
For the compound `COc1ccc(NS(=O)(=O)c2ccc3c(c2)[C@H]2C=CC[C@H]2[C@@H](c2ccc(C(=O)O)cc2)N3)cc1`, in assay [13], the result was inactive. In assay [12], the Potency result is “inactive”.
With `O=C(Nc1ccccc1C(=O)OCc1cc(=O)n2c3c(sc2n1)CCCC3)c1ccc(F)cc1`, the outcome in assay [13] was inactive.
As for `O=C(CCCCCCC(=O)Nc1ccc(C2OC(CSc3nc(-c4ccccc4)c(-c4ccccc4)o3)CC(c3ccc(CO)cc3)O2)cc1)NO` (centres undefined), the results for the Potency in assay [14], in assay [15] and in [16] were 39.8 µM (active), 5.15 µM (active) and 3.65 µM (active), respectively. Moreover, the outcome in assay [11] was inactive. Further, the Potency result in [17], in assay [18], in assay [19] and in [20] was “inactive” in each case.
As for `C/C=C/C[C@@H](C)[C@@H](O)[C@H]1C(=O)N[C@@H](CC)C(=O)N(C)CC(=O)N(C)[C@@H](CC(C)C)C(=O)N[C@@H](C(C)C)C(=O)N(C)[C@@H](CC(C)C)C(=O)N[C@@H](C)C(=O)N[C@H](C)C(=O)N(C)[C@@H](CC(C)C)C(=O)N(C)[C@@H](CC(C)C)C(=O)N(C)[C@H](C(C)C)C(=O)N1C`, the Potency result in assay [14], in [17], in [18], in assay [19] and in assay [20] was “inactive” throughout.
As for `CC1(C)CC[C@]2(C(=O)O)CC[C@]3(C)C(=CC[C@@H]4[C@@]5(C)C[C@@H](O)[C@H](O)C(C)(C)[C@@H]5CC[C@]43C)[C@@H]2C1`, the Potency entry in assay [15] and in [16] was “inactive” each time.
